Bioassay records: PubChem BioAssay, National Center for Advancing Translational Sciences (NCATS)
PINK1 modulator – changes PINK1 expression | PINK1 immunofluorescence, high-content cytometry, 24 h | actives 0.2% (n = 410,000) | AID 624263 | Potency, µM (series often up to 76.6 µM), inactives show top-dose activation (PINK1 increase), actives largely listed as activators; active means well fitted activation curve with a large enough effect; inconclusive means small, poorly fitted or top-dose-only effect; cell line not stated here; further: % of control where 0% means no effect; nearly all actives have a fitted effect of over 65% in size
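PINK1 protein level read as immunofluorescence by microplate cytometer in a fixed, stained stable cell line after 24 h exposure to five compound concentrations, with CCCP as control.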
Sfp PPTase inh – inhibitors of Bacillus subtilis Sfp phosphopantetheinyl transferase. actives 3.5% (n = 310,000). AID 1490. Potency, µM, for the others: largest response in the series, negative = inhibition, most hits filed as inhibitors. Biochemical Sfp PPTase activity, qHTS;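 further: the enzyme is Sfp with the accession as filed and its product quenches rhodamine fluorescence; 0% = enzyme reaction without inhibitor and -100% = no enzyme wells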
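After 15 min at room temperature with compound, 15 nM Sfp received 5 uM rhodamine-CoA plus 12.5 uM BHQ-2-ybbR (50 mM Hepes pH 7.6, 10 mM MgCl2). Rate came from the fluorescence difference over 30 min, ex 525/em 598 nm.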
ClpP mod – qHTS Assay for Activators of ClpP; Potency, µM (top dose mostly 57.5 µM), for inactives: at the top dose activity change, negative = active; ATP-dependent Clp protease proteolytic subunit (Bacillus subtilis (strain 168)), P80244; actives 1.9% (n = 340,000); purified B. subtilis ClpP, FRET peptide cleavage, 20 min; active means well fitted falling curve with a large enough effect; inconclusive means small, poorly fitted or top-dose-only effect; inactive means no such curve, though single readings can be large or run the other way; further: the source files actives as falling curves though it sought activators and does not explain the sign; nearly all actives have a fitted effect of over 65% in size
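FRET quenching reversal measured ClpP activation: 10 microg/mL B. subtilis ClpP at pH 8 with the FRET-FV decapeptide, read at 430 nm after 320 nm excitation. The 20-min minus 0-min signal was scaled between DMSO/no-enzyme wells and ADEP (5.8 microM final).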
VP16 counter – inhibits Gal4-VP16 luciferase reporter, ROR gamma counter-screen; Drosophila S2 Gal4-VP16 UAS-luciferase, luminescence, 20 h; Potency, µM (highest dose often 53.6 µM), for the others: at the highest dose activity, negative = inhibition, usual class: inhibitors; actives 3.5% (n = 310,000);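 further: Gal4-VP16 expression switched on by copper sulfate through the metallothionein promoter; on the % scale 0 is the no-effect control and ±100 the full control effect; nearly all actives have a fitted effect of over 50% in size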
Epigenetic reg – epigenetic control regulation, reporter derepression. actives 0.2% (n = 280,000). murine LDR cells, GFP reporter derepression, 30 h. Potency, µM (doses to about 53.9 µM), without a hit: top-dose GFP activation, usual class: activators; further: % of control where 0% means no effect; nearly all actives have a fitted effect of over 60% in size
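Murine LDR cells carrying a silenced, genomically integrated CMV-driven GFP reporter were exposed to compound for 30 hours at 37 C. After PBS washes, GFP-positive cells (20–120 um objects) were counted by laser-scanning microplate cytometry.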
RORg inh – ROR gamma (mouse) transcription inhibition | Drosophila S2 Gal4-RORgamma UAS-luciferase reporter, 20 h | actives 5.4% (n = 310,000) | Potency, µM (highest dose often 53.6 µM), for inactives: at the top dose activity change, negative = inhibition, hits mostly inhibitors | P51450; further: on the % scale 0 is the no-effect control and ±100 the full control effect; nearly all actives have a fitted effect of over 60% in size
Target sequence (P51450 whole entry, looked up, the tested form may be a part): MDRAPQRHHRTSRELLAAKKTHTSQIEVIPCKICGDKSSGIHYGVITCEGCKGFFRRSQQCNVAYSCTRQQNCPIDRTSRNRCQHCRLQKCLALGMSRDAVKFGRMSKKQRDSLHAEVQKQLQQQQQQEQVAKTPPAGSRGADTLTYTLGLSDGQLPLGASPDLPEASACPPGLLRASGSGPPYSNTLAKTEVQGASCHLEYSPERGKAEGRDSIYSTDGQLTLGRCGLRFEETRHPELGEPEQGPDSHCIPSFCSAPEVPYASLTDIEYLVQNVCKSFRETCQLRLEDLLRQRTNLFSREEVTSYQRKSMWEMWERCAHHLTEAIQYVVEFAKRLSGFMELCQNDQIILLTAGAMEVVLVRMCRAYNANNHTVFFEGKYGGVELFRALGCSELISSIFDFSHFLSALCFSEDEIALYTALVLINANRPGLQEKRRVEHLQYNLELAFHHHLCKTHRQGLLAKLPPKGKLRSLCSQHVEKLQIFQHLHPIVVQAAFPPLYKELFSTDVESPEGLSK
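Read-out: Photinus luciferase luminescence; inhibitors lower reporter signal. Insect Schneider cells with Gal4-ROR gamma fusion under metallothionein promoter, UAS reporter; 700 uM final copper sulfate induction, 20 hr, ambient temperature.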
* marks the source's active call; other numbers are inactive results; ? = inconclusive; nt = not tested or not shown; [ ] = remark or other dose. Sampled rows, rich in hits. Any-hit rate of the full collection: about 8.1%. Unless noted, the call rests on the fitted dose curve; in most records, active means well fitted curve in the direction sought with a large enough effect; inconclusive means small, poorly fitted or top-dose-only effect, or another doubt; inactive means no such curve, though single readings can be large; an effect the other way counts as inactive or inconclusive. Potency means the concentration at half of the fitted maximal effect.

SMILES	PINK1 modulator	Sfp PPTase inh	ClpP mod	VP16 counter	Epigenetic reg	RORg inh
Cc1cc(C)c(C)c(S(=O)(=O)Nc2ccccc2C(=O)O)c1C	0%	?	nt	-7%	?	-9%
CCOc1ccc(NC(=S)Nc2cc(C)[nH]n2)cc1	1%	5%	nt	7.1µM*	1%	3.2µM*
CC(NC(=O)CCl)c1ccc(Cl)c(Cl)c1 (stereo not drawn)	-5%	12%	-2%	5%	3%	-38%
CC1=NN(C(=O)c2ccc(Cl)cc2)C(O)(c2ccccc2)C1 (stereo not drawn)	3%	13%	nt	13µM*	nt	10µM*
COc1ccc(O)c(/C=N/Nc2nc(Nc3ccccc3)nc(-n3nc(C)cc3C)n2)c1	-4%	3%	-2%	0.63µM*	?	0.63µM*
CCOc1ccc(C(=O)Nc2ccc3nn(-c4ccc(OC)c(Cl)c4)nc3c2)cc1	0%	nt	4%	nt	3%	nt
Cc1cc(C)c(S(=O)(=O)NCC23C=CC(O2)C2C(=O)N(c4ccccc4)C(=O)C23)c(C)c1 (stereo not drawn)	-3%	28µM*	0%	?	3%	16µM*
O=C(Cc1sc(Nc2ccccc2)nc1-c1ccccc1)NCc1ccccn1	2%	14µM*	nt	-48%	1%	-72%
COc1cc(/C=C2\CC/C(=C\c3cc(OC)c(O)c(OC)c3)C2=O)cc(OC)c1O	2%	45µM*	-1%	?	?	?
CN(C)C(=O)COn1c(SCC(=O)N(C)C)nc2ccccc2c1=O	2%	4%	1%	-10%	0%	17%
O=C(NCc1ccccn1)C(=O)NCc1ccccn1	2%	56µM*	nt	-16%	1%	13%
Cc1ccc(C)c(NC(=O)N2CCC(N3CCN(Cc4ccc(F)cc4)C(=O)C3=O)CC2)c1	1%	nt	-1%	nt	-2%	nt
CCC(C)NC(=O)CSc1nc2c(sc3ccccc32)c(=O)n1Cc1ccccc1Cl (stereo not drawn)	2%	nt	-8%	nt	10%	nt
O=C1c2cccc3cccc(c23)C(=O)N1c1ccc(O)cc1	4%	50µM*	-5%	-2%	nt	-14%
COc1ccc(N2CCN(CCCn3c(=S)[nH]c4ccccc4c3=O)CC2)cc1	3%	2%	0%	?	nt	6.3µM*
COc1cc(C(=O)Nc2ccc(-c3nnc(-c4ccco4)o3)cc2)cc(OC)c1OC	-1%	6%	14%	-5%	13%	27%
N#C/C(=C\N1CCOCC1)c1ccccc1	1%[38.3 µM]	8%	-1%	8%	-7%	3%
CC(C)C(NC(=O)c1ccccn1)c1nnc2n1CCN(Cc1ccc3ccccc3c1)CC2 (stereo not drawn)	-1%	nt	nt	nt	nt	nt
CC(=O)Nc1nnc(S(N)(=O)=O)s1	1%	19%	1%	-1%	6%	-1%
CN(C)c1ccc(/C=N/NC2=NS(=O)(=O)c3ccccc32)cc1	4%	13%	nt	5.6µM*	nt	4µM*
O=C(O)/C=C/C(=O)Nc1ccccc1-c1ccccc1	-2%	32µM*	25µM*	-10%	1%	12%
CCN(CC)CCCNC(=O)Cn1nc(N2CCN(c3ccccc3OC)CC2)ccc1=O	4%	nt	?	nt	0%	nt
O=C(CCS(=O)(=O)c1cccc2nonc12)Nc1c(F)cccc1F	2%	nt	0%	nt	-2%	nt
CCOC(=O)Nc1sc2c(c1C#N)CCC(C)C2 (stereo not drawn)	5%	?	1%	5%	1%	15%
COC(=O)c1c(OCc2ccccn2)cc(=O)n2c1CCN(C(=O)c1n[nH]c3c1CCCC3)CC2	0%	nt	nt	nt	nt	nt
N#CC1=C(N)CCC1	6%	nt	0%	nt	nt	nt
Cc1ccc(CNC(=O)c2cc(C3CC3)nc3c2c(C)nn3-c2cccc(Cl)c2C)cc1	-1%	nt	?	nt	1%	nt
